The source of these data is PubChem BioAssay (NCI).

Compounds without any hit were thinned out: in the full panel of roughly 83,000, 20% have a hit.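 Interpretation: 100, growth as untreated; towards 0, rising growth inhibition; 0, no net growth; 0 to -100, cell death. Compounds scoring below 10 were considered active.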 Values without a mark were called inactive. The source made the active and inactive calls.

Test systems include NCI-H23 lung; NCI-H226 lung; NCI-H322M lung; HOP-62 NSCLC; NCI-H460 lung; HOP-92 NSCLC; NCI-H522 lung; A549/ATCC NSCLC; 786-0 renal; COLO 205 colon; DU-145 prostate; K-562 leukemia; MALME-3M melanoma; MDA-MB-231 breast; RXF 393 renal; SF-268 CNS; SF-295 CNS; SF-539 CNS; UACC-257 melanoma; M14 melanoma.
Holding throughout (assay): NCI-60 one-dose screen, 48 h (100 = growth as untreated, 0 = no growth, -100 = all killed)
What all share (details): 10 µM unless noted

Consider `Nc1cc(NN=C(c2ccc(O)cc2)c2ccc(O)cc2)c([N+](=O)[O-])cc1[N+](=O)[O-]`, for which the growth in the test on NCI-H23 lung was -58.3% (active); with NCI-H226 lung it was 61.8%; with NCI-H322M lung it was 110%; with HOP-62 NSCLC, -10.2% (active); in the test with NCI-H460 lung, -60.1% (active); in the test with HOP-92 NSCLC, 60.5%. The growth was -82% (active) in the test with NCI-H522 lung; -49.6% (active) with A549/ATCC NSCLC; -93.9% (active) in the test with 786-0 renal; -52.8% (active) in the test with COLO 205 colon; 91.3% with DU-145 prostate; 78.4% in the test with K-562 leukemia. In addition, the growth in the test on MALME-3M melanoma is 105%; in the test on MDA-MB-231 breast it was 54.4%; with RXF 393 renal, -69.9% (active); in the test with SF-268 CNS, 81.8%; with SF-295 CNS it was 75.8%; in the test with SF-539 CNS, -55.3% (active). For the same compound, the results for the growth in the test on UACC-257 melanoma and in the test on M14 melanoma were -60.6% (active) and -52.9% (active), respectively.
Consider `CCCC[C@@H](C=O)NC(=O)[C@H](CC(C)C)NC(=O)[C@H](CC(C)C)NC(=O)OCc1ccccc1`, for which the growth is -17.1% (active) in the test on NCI-H23 lung; -54.1% (active) in the test with NCI-H226 lung; 15.1% in the test on NCI-H322M lung; 11.8% with HOP-62 NSCLC; 0.451% (active) in the test on NCI-H460 lung; -35.2% (active) in the test with HOP-92 NSCLC. Further, the growth in the test with NCI-H522 lung is -0.189% (active); with A549/ATCC NSCLC, 71.3%; in the test on 786-0 renal, -10% (active); in the test on COLO 205 colon, -3.03% (active); in the test with DU-145 prostate it was -38.2% (active); in the test with K-562 leukemia, 0.815% (active). The growth with MALME-3M melanoma was -33% (active); in the test on MDA-MB-231 breast, -32.3% (active); in the test on RXF 393 renal, -63.7% (active); with SF-268 CNS it was -11.9% (active); with SF-295 CNS, -12% (active); with SF-539 CNS, -45.7% (active). Further, the growth is 12.4% in the test on UACC-257 melanoma and -35.3% (active) in the test on M14 melanoma.
With `COc1ccc(-c2cc(-c3ccc(OC)c(OC)c3)nc(SCCCCCC(=O)NO)n2)cc1`, the growth in the test on NCI-H23 lung is 68.7%; in the test with NCI-H226 lung it was 95.2%; in the test with NCI-H322M lung, 70.6%; in the test with HOP-62 NSCLC, 60.3%; in the test on NCI-H460 lung, 62.3%; in the test on HOP-92 NSCLC, 27.6%. Further, the growth in the test on NCI-H522 lung is 6.61% (active); in the test with A549/ATCC NSCLC, 85.7%; in the test on 786-0 renal it was 94.1%; in the test on COLO 205 colon, 36.8%; in the test with DU-145 prostate, 58.8%; in the test with K-562 leukemia, 26.1%. The growth in the test with MALME-3M melanoma is 19.4%; with MDA-MB-231 breast, 42.2%; in the test on RXF 393 renal, 42.1%; in the test with SF-268 CNS, 82.3%; with SF-295 CNS, 72.9%; with SF-539 CNS it was 55.4%. The growth is 41.8% in the test on UACC-257 melanoma and 47.7% with M14 melanoma.
